Results published in PubChem BioAssay (NCI).
About 83,000 compounds went through this panel and 20% of them were active in at least one assay; those are over-represented in the sample as a whole.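 The test compound was applied at a single concentration to cells in 96-well plates for 48 hours, and percent growth was recorded.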 A number with no mark means an inactive call. Calls of active or inactive are those of the source. How the source made its calls: active means growth percent below 10; inactive means the rest.

Key:
Assay in all cases: NCI-60 one-dose screen, 48 h (100 = growth as untreated, 0 = no growth, -100 = all killed)
Conditions in all cases: 10 µM unless noted
[1] = test system: HCT-15 colon
[2] = test system: HT29 colon
[3] = test system: SNB-75 CNS
[4] = test system: SNB-19 CNS
[5] = test system: U251 CNS
[6] = test system: SK-MEL-5 melanoma
[7] = test system: UACC-62 melanoma
[8] = test system: LOX IMVI melanoma
[9] = test system: SK-MEL-28 melanoma
[10] = test system: SK-MEL-2 melanoma
[11] = test system: EKVX NSCLC
[12] = test system: SN12C renal
[13] = test system: UO-31 renal
[14] = test system: TK-10 renal
[15] = test system: ACHN renal
[16] = test system: CAKI-1 renal
[17] = test system: A498 renal
[18] = test system: CCRF-CEM leukemia
[19] = test system: MOLT-4 leukemia

SMILES | growth [1] | growth [2] | growth [3] | growth [4] | growth [5] | growth [6] | growth [7] | growth [8] | growth [9] | growth [10] | growth [11] | growth [12] | growth [13] | growth [14] | growth [15] | growth [16] | growth [17] | growth [18] | growth [19]
Cn1cc(C(=O)c2nc(-c3c[nH]c4ccc(Br)cc34)no2)c2cc(F)ccc21 | 92.1% | 102% | 74.8% | 99.1% | 100% | 83.8% | 78% | 95.4% | 105% | 97.5% | 73.2% | 92.8% | 68.8% | 115% | 89.6% | 80.1% | 107% | 100% | 94.8%
COc1ccc(C2CC(c3ccc4ccccc4c3)=NN2/C=C2\SC(=S)N(NC(=O)Cc3ccccc3Nc3c(Cl)cccc3Cl)C2=O)cc1 (stereo not given) | 19.4% | 32.3% | -15.7% (active) | 32% | 16.1% | 19.6% | 42.8% | 37.1% | 57% | 38.8% | 40.2% | 31.7% | 11.8% | 48.7% | 47.4% | 31.5% | -0.474% (active) | 6.24% (active) | 13.9%
Nc1ccc(-c2cc3c(NCc4ccccc4)ncnc3s2)cc1 | 82.2% | 103% | 89.2% | 73.6% | 82.4% | 55.7% | 71.8% | 84.2% | 92.3% | 85.1% | 57.9% | 72.6% | 58.5% | 50.2% | 52.7% | 63.1% | 52.6% | 81.9% | 83.7%
COc1cc(C2CC(=O)c3ccccc3N2)cc(OC)c1OC (stereo not given) | 102% | 77.8% | 94.7% | 97.1% | 88.5% | 99.5% | 94.1% | 104% | 107% | 74.3% | 103% | 92% | 92.4% | 105% | 102% | 93.4% | 83.7% | 95.5% | 97%
CCOc1nc(-c2ccccc2)cc2c(O)c(C(=O)O)[nH]c(=O)c12 | 106% | 104% | 81.3% | 94.3% | 104% | 90.6% | 110% | 95.2% | 138% | 95.3% | 98.2% | 111% | 87.1% | 134% | 100% | 105% | 119% | 83% | 92.4%
CC(=O)Nc1ccc(-n2c(O)c(/C=N/NC(=O)Cc3ccccc3Nc3c(Cl)cccc3Cl)sc2=S)cc1 | 103% | 104% | 89.6% | 96.4% | 90.4% | 96.2% | 95.4% | 84.2% | 111% | 113% | 100% | 104% | 84.1% | 112% | 99.1% | 84.9% | 97.1% | 96.7% | 94.2%
Cc1cn2c(/C=C3/C(=O)Nc4c3ccc3ccccc43)c(C(F)(F)F)nc2s1 | 27% | 0.295% (active) | -6.4% (active) | 36.3% | 17.5% | 24.7% | 31.6% | 33.6% | 58.4% | 20% | 44.4% | 38.2% | 34.7% | 36.3% | 48.5% | 34.3% | 0.919% (active) | 16.4% | 35.1%
COc1ccc(-n2nc(C)c3c(Nc4ccc(NC(=O)Nc5cc(C(F)(F)F)ccc5F)cc4)ncnc32)cc1 | 8.66% (active) | 1.92% (active) | 25.8% | 34.8% | 12.9% | 46% | 19.6% | -90.5% (active) | 48.6% | 25% | 24.1% | 44.9% | 16% | 47.5% | 25.3% | 4.88% (active) | 56.5% | 38.4% | 39.3%
Cc1cc(C)nc(SC2=C(Nc3ccc(O)cc3)C(=O)N(Cc3ccccc3)C2=O)n1 | 89.5% [40 µM] | 119% [40 µM] | 89.8% [40 µM] | 85.1% [40 µM] | 91.9% [40 µM] | 82.4% [40 µM] | 68.4% [40 µM] | 82.8% [40 µM] | 112% [40 µM] | 96.1% [40 µM] | 77.4% [40 µM] | 94.3% [40 µM] | 70.8% [40 µM] | 110% [40 µM] | 93.4% [40 µM] | 64.4% [40 µM] | 112% [40 µM] | 39.1% [40 µM] | 58% [40 µM]
O=C1/C(=C/N2N=C(c3ccc4ccccc4c3)CC2c2ccccc2O)SC(=S)N1c1cccnc1 (stereo not given) | 12.4% | 10.7% | -4.45% (active) | 40.1% | 16.1% | 64% | 66.2% | 27.5% | 78.6% | 100% | 43.2% | 39.5% | 11.6% | 60.1% | 43.6% | 41.9% | 14.3% | 11.7% | 19.2%
NC(=O)c1cc(I)ccc1NC(=O)/C=C/c1ccccc1Cl | 17.8% | 8.09% (active) | -14.5% (active) | 31.9% | 21.8% | 3.33% (active) | 37.8% | 50.7% | 38% | 75.1% | 28% | 40.7% | 30.6% | 62.3% | 56.2% | 13% | 62.4% | -19.6% (active) | 10.4%
Cc1ccc2c(C(C[N+](=O)[O-])c3ccccc3F)c(-c3ccccc3)[nH]c2c1 (stereo not given) | 25.7% | 6.14% (active) | 24.6% | 49.1% | 25.3% | 48.1% | 42.4% | 36.4% | 63% | 15.4% | 56.3% | 54.5% | 47.5% | 70.6% | 48.5% | 32.9% | 32.5% | 28.6% | 25.9%
Cc1nn(-c2ccc(F)cc2)c2ncnc(Nc3ccc(NC(=O)Nc4ccc(Cl)c(C(F)(F)F)c4)cc3)c12 | 11.2% | 37.9% | 32.4% | 23.7% | 19.5% | 61.1% | 11% | 34.8% | 17.8% | -7.22% (active) | 43.9% | 27.2% | 40.1% | 26.5% | 3.49% (active) | 12.4% | 37.9% | 28.9% | 26.4%
COc1ccc(-c2cc(Nc3ccnc(N4CCOCC4)n3)on2)cc1 | 20.3% | 9.4% (active) | -3.66% (active) | 39% | 23.2% | 19.7% | 60.5% | 51.9% | 69.3% | 42% | 50.9% | 47.2% | 51.9% | 69.1% | 44.9% | 51.8% | -0.776% (active) | 17.2% | 21.2%
O=C(Nc1ccccc1Cl)c1ccc(NC2=C(Cl)C(=O)N(C3CCCCC3)C2=O)cc1 | 46.5% [30 µM] | 37.4% [30 µM] | 38.8% [30 µM] | 62.1% [30 µM] | 34.1% [30 µM] | 54.4% [30 µM] | 66.2% [30 µM] | 23.7% [30 µM] | 56.1% [30 µM] | 104% [30 µM] | 98.5% [30 µM] | 97.6% [30 µM] | 75.8% [30 µM] | 88.5% [30 µM] | 78.9% [30 µM] | 20.5% [30 µM] | 123% [30 µM] | 39.6% [30 µM] | 40.8% [30 µM]
